Compounds with a hit are over-represented: about 19% of the library has one in this group of screens.
TDP1 block: inhibitors of human tyrosyl-DNA phosphodiesterase TDP1; actives 0.28% (n = 350,000); Potency, µM (titrated, usually from 130 µM), for inactives: at the top dose activity change, negative = inhibition, usual class: inhibitors; Q9NUW8; AID 485290; recombinant TDP1, AlphaScreen DNA substrate cleavage; note: potency is the fitted concentration of half-maximal effect; % is set by controls: 0 for no effect and ±100 for the full control effect; nearly all actives have a fitted effect of over 40% in size
Target sequence (Q9NUW8 whole entry, looked up): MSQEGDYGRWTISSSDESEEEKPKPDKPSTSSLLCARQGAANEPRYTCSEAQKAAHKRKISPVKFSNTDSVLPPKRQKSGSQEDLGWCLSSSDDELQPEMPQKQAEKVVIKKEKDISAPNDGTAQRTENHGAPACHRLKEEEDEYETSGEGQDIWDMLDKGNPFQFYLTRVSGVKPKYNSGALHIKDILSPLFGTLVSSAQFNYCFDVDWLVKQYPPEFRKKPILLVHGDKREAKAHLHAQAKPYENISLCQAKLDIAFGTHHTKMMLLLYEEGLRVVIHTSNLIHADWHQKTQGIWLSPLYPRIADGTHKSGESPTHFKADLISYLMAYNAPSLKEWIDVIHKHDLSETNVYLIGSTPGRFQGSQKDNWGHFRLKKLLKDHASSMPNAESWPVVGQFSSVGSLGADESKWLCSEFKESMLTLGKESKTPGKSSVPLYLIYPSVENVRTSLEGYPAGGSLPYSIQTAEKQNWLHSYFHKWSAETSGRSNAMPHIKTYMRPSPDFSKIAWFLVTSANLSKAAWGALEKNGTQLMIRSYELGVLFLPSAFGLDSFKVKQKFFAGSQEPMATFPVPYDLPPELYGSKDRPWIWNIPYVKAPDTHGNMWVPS
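Recombinant human Tdp1 (E. coli-expressed, 1 nM final) preincubated with compounds 15 min at room temperature, then 5'-biotin/3'-phosphotyrosine-FITC DNA substrate (15 nM final) added for 5 min. AlphaScreen beads (10 ug/ml final) added 10 min; cleavage lowers signal.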
DT40 TDP1 CPT: DT40-hTDP1 cell growth loss with CPT; chicken DT40 Tdp1-/-;hTDP1 cells + 20 nM CPT, ATP luminescence, 48 h; Potency, µM (titrated, usually from 46.2 µM), for inactives: at the highest dose activity change, negative = growth inhibition, actives largely listed as inhibitors; actives 12% (n = 420,000); AID 686979; note: potency is the fitted concentration of half-maximal effect; % is set by controls: 0 for no effect and ±100 for the full control effect; nearly all actives have a fitted effect of over 55% in size
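Cell growth measured by CellTiter-Glo luminescence after a minimum 48 h, 37 C compound exposure with 20 nM CPT in Tdp1-knockout DT40 cells stably expressing hTDP1, seeded 400/well; qHTS titration format.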
IL-1B inflam inh: blocks inflammasome-driven IL-1 beta release; THP-1 LPS/ATP IL-1B secretion, AlphaLISA, 16 h; hits give low values; activity change, % at 57.5 µM; actives 4.7% (n = 360,000); in the data active = activity change below about -50%; inconclusive = mostly about -30% to -49%; note: % is set by controls: 0 for no effect and ±100 for the full control effect
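THP-1 cells pretreated 1 hr with compounds (up to 57.5 uM final), then stimulated with LPS (250 ng/mL final) plus ATP (1.25 mM final); secreted IL-1B measured by AlphaLISA after 16 hr, decreased signal indicating inhibition.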
TGFb SMAD3 inh: inhibitors of TGF-b signaling | HepG2 CAGA-GFP TGF-b/SMAD3 reporter, GFP fluorescence, 18 h; TGF-beta stimulated, 500 pg/mL final | Potency, µM (top dose mostly 46.1 µM), for inactives: at the top dose activity, negative = inhibition, hits mostly inhibitors | actives 1.2% (n = 410,000) | AID 588855; note: potency is the fitted concentration of half-maximal effect; % is set by controls: 0 for no effect and ±100 for the full control effect; nearly all actives have a fitted effect of over 65% in size
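Using HEPG2 CAGA-GFP reporter cells at 1000 cells/well, we pinned test compounds, stimulated with recombinant TGF-beta (500 pg/mL final) and measured total well GFP after 18 h.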
TDP1 cell noCPT: qHTS for Inhibitors of human tyrosyl-DNA phosphodiesterase 1 (TDP1): qHTS in cells in absence of CPT; DT40 Tdp1-/- hTDP1 cells, no CPT, ATP luminescence, 48 h; Potency, µM (series often up to 46.2 µM), for inactives: at the top dose activity change, negative = growth inhibition, hits mostly inhibitors; actives 15% (n = 420,000); AID 686978, 2013; note: potency is the fitted concentration of half-maximal effect; % is set by controls: 0 for no effect and ±100 for the full control effect; nearly all actives have a fitted effect of over 55% in size
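Readout: luminescence from CellTiter-Glo after 30 min in the dark at RT. Cells: DT40 Tdp1-/- with stable hTDP1, 400/well. Exposure: compounds alone, ≥48 hr, 37 °C.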
HepG2 tox: counter-screen for TGF-b inhibitors: cytotoxicity in HepG2 cells. HepG2 CAGA-GFP viability, ATP luminescence, 18 h. Potency, µM (series often up to 46.1 µM), without a hit: top-dose activity change, negative = cytotoxicity, most hits filed as cytotoxic. actives 0.76% (n = 410,000). AID 588856; note: potency is the fitted concentration of half-maximal effect
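HepG2 CAGA-GFP cells (1000/well, DMEM with 1% FBS) received compound, then TGF-beta at 500 pg/mL final, and were incubated 18 hours at 37 degrees C. Viability was read by CellTiter-Glo luminescence. Media-only wells were set as complete cell-killing and DMSO as no toxicity.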
* marks the source's active call; other numbers are inactive results; ? = inconclusive; . = no result shown; [ ] = another dose, or the depositor's remark. Unless noted, calls come from the whole dose curve; as a rule, active = well fitted curve in the direction sought with a large enough effect; inconclusive = small, poorly fitted or top-dose-only effect, or another doubt; inactive = no such curve, though single readings can be large; an effect the other way counts as inactive or inconclusive.

SMILES	TDP1 block	DT40 TDP1 CPT	IL-1B inflam inh	TGFb SMAD3 inh	TDP1 cell noCPT	HepG2 tox
Cc1[nH]c2ccccc2c1C(C[N+](=O)[O-])c1ccco1 (configuration not stated)	3%	?	4	-15%	?	-13%
O=C(Nc1cccc(S(=O)(=O)C(F)F)c1)c1ccc(Cl)c(S(=O)(=O)N2CCOCC2)c1	3%	16µM*	-63*	?	18µM*	-36%
O=C(Cn1ncc2c1-c1ccccc1OC2)Nc1ccc(S(=O)(=O)N2CCCCC2)cc1	5%	?	?	-14%	?	-31%
CN(C)CCCN=Cc1c(O)n(Cc2ccccc2)c(=O)c2ccccc12	2%	?	?	2%	7%	-7%
CN(C)S(=O)(=O)c1ccc2c(c1)C(=NNC(N)=O)c1cc(S(=O)(=O)N(C)C)ccc1-2	.	16µM*	-1	1%	?	0%
Cc1ccc(NC(=O)c2ccccc2-c2ccc(C(F)(F)F)cc2)cc1S(=O)(=O)N1CCOCC1	3%	?	-19	24%	15µM*	13%
COc1cccc(CN2CC34CC(c5ccc(C(C)=O)cc5)C(CC3S2(=O)=O)O4)c1 (configuration not stated)	6%	.	.	0%	.	-12%
CCN1CCN(c2nnc(-n3cccc3C(=O)Nc3cccc(OC)c3)s2)CC1	0%	-25%	.	0%	?	-3%
CCOC(=O)c1ccc(NC(=O)CC2C(=O)N(c3ccc(F)cc3)C(=O)N2Cc2ccc3c(c2)OCO3)cc1 (configuration not stated)	6%	?	.	-4%	?	-18%
Cc1sc2ncnc(NCc3ccco3)c2c1C	.	10µM*	-59*	-25%	16µM*	-6%
COc1cc(Br)c(CC(=O)NO)cc1OC	.	-3%	.	.	-29%	.
COc1ccccc1Cc1nc2ccccc2nc1SCC(=O)N1CCC(C)CC1	0%	16µM*	.	16µM*	9.2µM*	-60%
CC(=O)Nc1ccc(S(=O)(=O)N2CCN(c3cc4c(cc3[N+](=O)[O-])n(C)c(=O)n4C)CC2)cc1	4%	?	-11	?	18µM*	2%
CCOC(=O)/C=c1\s/c(=C\c2ccc(C(=O)OC)cc2)c(=O)n1CC(=O)Nc1ccccc1	5%	16µM*	3	-18%	?	15%
COc1ccc(C(=O)NCc2ccc3c(c2)CCN3C(=O)c2ccc(Cl)cc2)c(OC)c1	6%	18µM*	.	?	18µM*	-23%
CCOc1ccc(CN(C)CC(=O)Nc2cccc(C)c2)cc1OC	3%	21µM*	10	2%	9.2µM*	-8%
COc1ccc(C(C)=O)cc1COC(=O)c1cnc(Cl)c(Cl)c1	0%	-6%	-82*	?	-3%	-6%
O=C(NC1CCCCC1)C(c1ccco1)N(C(=O)c1csnn1)c1ccc(Cl)cc1 (configuration not stated)	2%	?	-3	-15%	?	11%
COc1ccc(C2c3c(ncn(CCCO)c3=N)Oc3ccc4ccccc4c32)cc1 (configuration not stated)	.	21µM*	-96*	?	15µM*	-150%
COc1ccc(C)cc1/C=C/C(=O)N1CCN(S(=O)(=O)c2cccs2)CC1	.	21µM*	-10	0%	?	-23%
CCOc1ccc(S(N)(=O)=O)cc1-c1nc2c(C(C)(C)C)nn(C)c2c(=O)[nH]1	2%	?	?	-2%	?	-45%
Cc1ccccc1NC(=O)Cc1nc(COC(=O)C(NC(=O)c2ccccc2C)C(C)C)cs1 (configuration not stated)	-3%[56.1 µM]	?	8	0%	?	7%
Cc1cc(C)c2c(-n3cccc3)c(C(=O)NCCc3ccc(Cl)cc3)sc2n1	9%	-16%	.	-12%	?	2%
Oc1ccc(/C=C/c2nc(-c3ccccc3O)n(-c3ccccc3)n2)c(O)c1	.	-70%	.	11µM*	?	14µM*
Cc1ccc(OCCCN2C(=O)C(=O)c3cccc(C)c32)cc1	10%	7.3µM*	14	?	15µM*	-20%
SMILES	TDP1 block	DT40 TDP1 CPT	IL-1B inflam inh	TGFb SMAD3 inh	TDP1 cell noCPT	HepG2 tox
CCCCCC(=O)c1cc(CC(C(=O)OC)C(=O)OC)cc2cc(OC)c(OC)cc12	10%[21 µM]	.	.	.	.	.
COc1ccc(CN(C)CC(=O)Nc2ccccc2-c2ccccc2)c(OC)c1	3%	?	-51*	?	18µM*	-1%
CN(Cc1ccccc1)CC(O)COc1ccc(CNCc2ccc(Cl)s2)cc1 (configuration not stated)	3%	?	-80*	13µM*	16µM*	-59%
O=c1c(N2CCN(c3ccccc3)CC2)csc2ccc(Cl)cc12	2%	?	.	0%	?	-6%
CCOc1ccc(-c2nnc(Nc3ccc(OC)c(C(=O)N4CCCCC4)c3)c3ccccc23)cc1	3%	?	-19	?	16µM*	-23%
C#C[C@]1(O)CC[C@H]2[C@@H]3CCc4cc(OC)ccc4[C@H]3CC[C@@]21C	2%	0.24µM*	8	0%	21µM*	-21%
CCOCCC(=O)Nc1ccc2c(c1)c(=O)n(C)n2-c1ccccc1F	.	-27%	-1	-7%	-21%	1%
Cc1c(C(=O)N2CCC(C)CC2)c(S(=O)(=O)NCc2ccccc2)c(C)n1C	-4%	-1%	.	1%	-9%	-3%
C/C=C/c1ccc(OCC(O)CNCC(c2ccc(OC)cc2)N(C)C)c(OC)c1 (configuration not stated)	.	?	-57*	0%	?	-13%
CC(C)[C@@H](C(=O)NCc1ccco1)N1C(=O)N2CCc3c([nH]c4ccccc34)[C@@]2(C)C1=O	.	?	6	7%	?	-13%
Cc1ccc(NC(=O)c2cc(-c3ccco3)nc3ccccc23)cc1S(=O)(=O)N1CCOCC1	-3%	?	5	-4%	29µM*	2%

Screens as filed in PubChem BioAssay.
